{
  "source": "the supplement of paper PMC12340860",
  "note": "± gives the standard deviation of the averaged measurements.",
  "data": [
    {"test_system": "Caenorhabditis elegans infected with Nematocida parisii", "assay": "progeny production of N. parisii-infected C. elegans relative to uninfected control; higher = stronger inhibition of microsporidia infection (rescue of reproduction)", "conditions": "60 µM; incubation time 5 days; spore dose (spores/uL): 18000", "procedure": "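C. elegans N2 L1 larvae (100 per well, 96-well plate, K-medium with 5x E. coli OP50, 1% DMSO) were infected with Nematocida parisii spores (18,000 spores/uL) that had been pre-incubated for 1 h with each BU-CMD library compound at 60 uM. Plates were incubated 5 days at 21 C with shaking. Progeny were stained with rose bengal, scanned on a flatbed scanner and counted with WorMachine. Progeny number is expressed as % of uninfected DMSO controls on the same plate; three biological replicates per compound; hits were compounds with at least 60% progeny production.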", "units": {"progeny production": "%"}, "values": [
      {"smiles": "COc1ccc(C2=CC3=C(Br)C(=O)C(C)(O)C(=O)C3=CO2)cc1", "note": "(centres undefined)", "progeny production": "80.6 ± 13"},
      {"smiles": "CC(=O)[C@@H]1[C@@H](C)N(Cc2ccccc2)C(=O)N[C@H]1c1cccc(C(F)(F)F)c1", "progeny production": "33.2 ± 12"},
      {"smiles": "COC(=O)C1=C(C)N(CCc2cc(OC)c(OC)c(OC)c2)C(=O)N[C@H]1c1ccccc1", "progeny production": "38.1 ± 18"},
      {"smiles": "C=C(C)C[C@@H](O)COc1cc2c(cc1C1(c3cc4c(cc3OC[C@H](O)CC(=C)C)OCO4)C(=O)Nc3cc(F)ccc31)OCO2", "progeny production": "20.5 ± 11"}
    ]}
  ]
}
